Reference: PubChem BioAssay (NCI)
The panel holds about 83,000 compounds, 20% with a hit somewhere; the sample as a whole holds those more often.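 Step 1: grow cells in 96-well plates. Step 2: add test compound at a single concentration. Step 3: incubate 48 h. Step 4: record percent growth.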 Values without a mark were called inactive. Calls of active or inactive are those of the source. How the source made its calls: active means growth percent below 10; inactive means the rest.

Tested on: HL-60(TB) leukemia
Test: NCI-60 one-dose screen, 48 h (100 = growth as untreated, 0 = no growth, -100 = all killed)
Settings: 10 µM unless noted

Row | SMILES | growth
1 | COc1cc(C(=O)N2CCN(C(=O)c3cc(OC)c(OCc4ccccc4)cc3N)CC2)c(N)cc1OCc1ccccc1 | 112%
2 | O=C(NCCNc1nccc(-c2c(-c3cccc(O)c3)nc3sccn23)n1)c1ccccc1O | 59.8%
3 | O=C(c1ccccc1)[C@@H](c1ccccc1)[C@]1(O)C(=O)Nc2ccccc21 | 107%
4 | CN1CCN(C(=O)[C@@]2(C)CC[C@]3(C)CC[C@]4(C)C(=CC[C@@H]5[C@@]6(C)CCC(=O)NC(C)(C)[C@@H]6CC[C@]54C)[C@@H]3C2)CC1 | -35.8% (active)
5 | CCCCCC(=O)OCc1ccc(Cl)c(Cl)c1 | 97.2%
6 | CC(=O)Nc1ccc2oc(=O)ccc2c1 | 67.8%
7 | COc1cc2cc(Oc3ccc(NC(=O)Nc4ccc(C(F)(F)F)cc4)cc3)c(C)nc2cc1OC | 75.3%
8 | CN1C(=O)C2(SCC(C(=O)NCc3ccccc3)N2C(=O)C2CCCCC2)c2ccccc21 (stereo not given) | 80.4%
9 | Cn1cc(-c2csc(-c3c[nH]c4ncccc34)n2)c2cc(Br)cnc21 | 87.6%
10 | C=C(C)[C@@H]1CC=C2c3sc(-c4ccc(C)cc4)nc3C[C@@H](C)[C@]2(C)C1 | 102%
11 | CNC(=O)c1cc(Oc2cccc3nc(Nc4ccc(Cl)c(F)c4)ccc23)ccn1 | 95%
12 | O=C1Nc2ccccc2/C1=C\c1cccc(/C=C2/C(=O)Nc3ccccc32)n1 | -48.6% (active)
13 | Cc1cccc(C)c1NCc1nc(-c2ccccc2)n[nH]1 | 90.7%
14 | O=C(CCCCCCCC(=O)N1CCCCC1)N1CCCCC1 | 94.5%
15 | O=S(=O)(Oc1ccc(Br)cc1)c1ccc(Cl)cc1 | 85.3%
16 | CCN(CC)Cc1cc(Nc2c3ccc(Cl)cc3nc3ccc(OC)cc23)ccc1O | 72.5%
17 | CO[C@H](C(=O)[C@@H](O)[C@@H](C)O)[C@@H]1Cc2cc3cc(O[C@H]4C[C@@H](O[C@H]5C[C@@H](O)[C@H](O)C(C)O5)[C@H](O)C(C)O4)c(C)c(O)c3c(O)c2C(=O)[C@H]1O[C@H]1C[C@@H](O[C@H]2C[C@@H](O[C@H]3C[C@](C)(O)C(=O)C(C)O3)[C@@H](O)C(C)O2)[C@H](O)C(C)O1 (stereo not given in full) | 2.34% (active)
18 | Cn1c(=O)c2nc3c(=O)n(C)c(=O)n(C)c3nc2n(C)c1=O | 85.1%

Row | SMILES | growth
19 | C#Cc1cccc(Nc2ncnc3cc(NC(=O)CCl)ccc23)c1 | -41.3% (active)
20 | O=C(NCc1ccco1)C1CCN(S(=O)(=O)c2ccc(Cl)cc2)CC1 | 19.1%
21 | COc1ccc(-c2nn(-c3cccc(Cl)c3)cc2C2CC(c3ccccc3)=NN2C(C)=O)cc1 (stereo not given) | 101%
22 | CCN1CCN(c2nc(C)cc(N(CCCNc3ccnc4cc(Cl)ccc34)Cc3ccc4c(c3)OCO4)n2)CC1 | -60.4% (active)
23 | O=C(CCl)Nc1ccc2c(Nc3cc(O)ccc3Cl)ncnc2c1 | -53.2% (active)
24 | Nc1nc(N)c2c(n1)NC(c1ccc(Cl)cc1)CC(c1cccc(Nc3ccncc3)c1)=N2 (stereo not given) | 39%
25 | CCN(CC)CCCC(C)Nc1ccnc(/C=C/c2ccc(Cl)cc2)c1 (stereo not given) | 65.9%
26 | CC(c1ccccc1)N1C(=O)CSC1=S (stereo not given) | -40.6% (active)
27 | CCOC(=O)c1ccc(C(=N)N)cc1 | 103%
28 | COc1ccc(NC(=O)n2nc(/C=C\c3ccc(O)c(OC)c3)cc2/C=C\c2ccc(O)c(OC)c2)cc1 | 5.32% (active)
29 | C[C@H]1[C@H](C)CC[C@]2(C(=O)NCCNCCN)CC[C@]3(C)C(=CC[C@@H]4[C@@]5(C)CCC(=O)C(C)(C)[C@@H]5CC[C@]43C)[C@H]12 | -58.5% (active)
30 | COc1cc(NCc2ccccc2O)c2ncccc2c1 | 51%
31 | COc1cc(OC)cc(C(=O)C[n+]2cccc3cc[nH]c32)c1 | 99%
32 | Cc1ccc[n+](CC(=O)c2cccc3ccccc23)c1 | 96.9%
33 | COc1cc(/C=C/C(=O)c2cc(-c3ccccc3)ccc2O)cc(OC)c1OC | 42.6%
34 | Nc1ccc2c(c1)Cc1cc(N)c(N)cc1-2 | 78.1%
35 | COc1ccccc1/C=C1\Oc2cc(OCCN3CCC(Cc4ccccc4)CC3)ccc2C1=O | 97.1%
